Assays:
Experiment in all cases: PBM binding z-score (relative to random genomic background probes); higher = stronger binding; sequences stand for … in GC…GCGATTGACAGCGTAGAATGAAGG
[1] = test system: FXR:RXRa (NR concentration 270 nM, RXRa partner concentration 90 nM)
Outline: (§1)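 Scanned fluorescence from custom Agilent 4×180K protein-binding microarrays was regression-normalized. Binding z-scores use random background probes as reference. Ligand-free nuclear receptor dimers were incubated on the arrays for 1 h and detected with antibodies against each partner (one per run).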

[2] = test system: LXRa:RXRa (NR concentration 270 nM, RXRa partner concentration 90 nM)
Outline: as §1

[3] = test system: LXRa homodimer (NR concentration 270 nM)
Outline: as §1

[4] = test system: LXRb homodimer (NR concentration 270 nM)
Outline: as §1

[5] = test system: PPARa:RXRa (NR concentration 270 nM, RXRa partner concentration 90 nM)
Outline: as §1

[6] = test system: PPARg:RXRa (NR concentration 180 nM, RXRa partner concentration 90 nM)
Outline: as §1

[7] = test system: PPARg:RXRa 270nM:90nM, anti-RXR (NR concentration 270 nM, RXRa partner concentration 90 nM)
Outline: as §1

[8] = test system: PPARg:RXRa 30nM:10nM, anti-RXR (NR concentration 30 nM, RXRa partner concentration 10 nM)
Outline: as §1

[9] = test system: PPARg:RXRa 90nM:30nM, anti-RXR (NR concentration 90 nM, RXRa partner concentration 30 nM)
Outline: as §1

[10] = test system: PPARg:RXRa DBDmut IVT, anti-RXR (DBD mutation: RXRa K156A/R161A, NR concentration 270 nM, RXRa partner concentration 90 nM)
Outline: as §1

[11] = test system: PPARg:RXRa IVT, anti-PPARg (NR concentration 270 nM, RXRa partner concentration 90 nM)
Outline: as §1

[12] = test system: PPARg DBDmut:RXRa IVT, anti-PPARg (DBD mutation: PPARg1 K132A/R137A, NR concentration 270 nM, RXRa partner concentration 90 nM)
Outline: as §1

[13] = test system: PPARg DBDmut IVT, anti-PPARg (DBD mutation: PPARg1 K132A/R137A, NR concentration 270 nM)
Outline: as §1

[14] = test system: PPARg homodimer (NR concentration 180 nM)
Outline: as §1

[15] = test system: PXR:RXRa (NR concentration 270 nM, RXRa partner concentration 90 nM)
Outline: as §1

[16] = test system: PXR homodimer (NR concentration 270 nM)
Outline: as §1

[17] = test system: RARa:RXR (NR concentration 270 nM, RXRa partner concentration 90 nM)
Outline: as §1

[18] = test system: RARa homodimer (NR concentration 270 nM)
Outline: as §1

[19] = test system: RARb:RXRa (NR concentration 270 nM, RXRa partner concentration 90 nM)
Outline: as §1

Row | Sequence | PBM binding z-score [1] | PBM binding z-score [2] | PBM binding z-score [3] | PBM binding z-score [4] | PBM binding z-score [5] | PBM binding z-score [6] | PBM binding z-score [7] | PBM binding z-score [8] | PBM binding z-score [9] | PBM binding z-score [10] | PBM binding z-score [11] | PBM binding z-score [12] | PBM binding z-score [13] | PBM binding z-score [14] | PBM binding z-score [15] | PBM binding z-score [16] | PBM binding z-score [17] | PBM binding z-score [18] | PBM binding z-score [19]
1 | AGAATGGGGTTATTAAGATCAGGGAATTGCGGTC | 3.03 | 2.77 | 0.597 | 2.14 | 4.48 | 3.31 | 3.5 | 1.26 | 2.65 | 3.63 | 3.26 | 1.44 | 1.55 | 2.23 | 2.44 | 1.82 | 2.78 | 1.71 | 1.77
2 | AGTCAAAGTTCACTAGGTTACGTAAGATTCAGCT | 4.92 | 5.44 | 3.95 | 1.5 | 4.85 | 7.41 | 6.74 | 4.4 | 5.88 | 3.75 | 5.6 | 1.8 | 1.2 | 1.99 | 4.58 | 4.84 | 4.08 | 2.05 | 4.93
3 | CCTACTGGGCCATTAAGAGGTCATTGATCATATG | 2.62 | 4.19 | 6.58 | 0.0638 | 3.94 | 2.19 | 3.06 | 0.745 | 2 | 4.25 | 4.13 | 0.259 | 0.0479 | 2.02 | 4.48 | 1.79 | 4.14 | 0.836 | 2.94
4 | CCTTACGGGTCACTGACAGCTTATAGCATTTGGA | 5.14 | 3.38 | 0.0209 | -0.0269 | 4.99 | 4.12 | 4.15 | 1.74 | 3.11 | 3.83 | 3.59 | 0.471 | 0.264 | 2.05 | 2.79 | -0.111 | 3.44 | 1.14 | 3.84
5 | ACTTACGGGTCAACGACGTTATAGCACGCGTATA | 6.03 | 3.91 | 0.144 | 0.83 | 5.66 | 5.3 | 5.09 | 1.83 | 3.59 | 3.06 | 3.74 | 1.35 | 0.774 | 1.67 | 3.19 | -0.178 | – | 0.684 | 4.07
6 | AGAATGAGGTTACCAAAGATCAGTGAAACGCTTG | 1.73 | 6.11 | 0.0874 | -0.00616 | 3.4 | 2.6 | 2.57 | 1.19 | 2.06 | 4.06 | 3.2 | 1.32 | 0.399 | 0.652 | 1.56 | 0.0456 | 1.9 | 0.395 | 2.06
7 | AGTCGGAGGACAAAGGTCAGAGCTACGCCAGTGA | 3.97 | 4.34 | 1.6 | 0.26 | 5.01 | 7.55 | 7.07 | 5.94 | 7.56 | 0.569 | 3.68 | 0.374 | -0.0334 | 3.93 | 3.98 | 0.166 | 5.06 | 1.59 | 4.31
8 | CCTACTGGGCCATTCAGAGGTCATCGATCATATG | 2.91 | 4.22 | 6.05 | 0.293 | 4.19 | 2.51 | 3.01 | 1.49 | 2.37 | 4.55 | 4.6 | 1.41 | -0.27 | 5.67 | 5.11 | 2.18 | 5.25 | 1.9 | 3.29

Source: the supplement of paper PMC6555819
